Data: PubChem BioAssay AID1159580 (chemical genetic matrix, 2015)
Values joined by “and” are separate entries in the source; they are usually repeats but may differ in a detail not shown here. Identical values can stand only once. Among all 5,500 compounds or so, about 2,000 (36%) were called active. About 18% were inconclusive and are not listed. Rule as the data show it: active = normalized growth mostly below about 0.91 (no sharp cut-off); inconclusive = no clear call, values can overlap the other calls; inactive = mostly above about 0.92. Some of the results follow.

Test: chemical genetic growth profiling, strain panel (AID 1159580);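 also: tested at 20 µM; growth read once vehicle control cultures reached saturation at 30 °C; 1 = growth at the plate median or of vehicle wells; lower values mean less growth of the strain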
Details: S. cerevisiae deletion strains, growth OD
[1] = locus YAR019C, strain CDC15, stronger effect = lower value
[2] = locus YBL105C, strain PKC1, stronger effect = lower value
[3] = locus YBR135W, strain CKS1, stronger effect = lower value
[4] = locus YBR136W, strain MEC1, stronger effect = lower value
[5] = locus YBR160W, strain CDC28, stronger effect = lower value
[6] = locus YDL017W, strain CDC7, stronger effect = lower value
[7] = locus YDL028C, strain MPS1, stronger effect = lower value
[8] = locus YDL101C, strain DUN1, stronger effect = lower value
[9] = locus YDL108W, strain KIN28, stronger effect = lower value
[10] = locus YDL132W, strain cdc53, stronger effect = lower value
[11] = locus YDL214C, strain PRR2, stronger effect = lower value
[12] = locus YDR052C, strain DBF4, stronger effect = lower value
[13] = locus YDR054C, strain cdc34, stronger effect = lower value
[14] = locus YDR226W, strain ADK1, stronger effect = lower value
[15] = locus YDR477W, strain SNF1, stronger effect = lower value
[16] = locus YER123W, strain YCK3, stronger effect = lower value
[17] = locus YER133W, strain GLC7, stronger effect = lower value
[18] = locus YFL009W, strain cdc4, stronger effect = lower value
[19] = locus YFL029C, strain CAK1, stronger effect = lower value
[20] = locus YFR003C, strain YPI1, stronger effect = lower value
[21] = locus YFR019W, strain FAB1, stronger effect = lower value
[22] = locus YFR028C, strain CDC14, stronger effect = lower value
[23] = locus YGR040W, strain KSS1, stronger effect = lower value
[24] = locus YGR052W, strain FMP48, stronger effect = lower value
[25] = locus YGR092W, strain DBF2, stronger effect = lower value
[26] = locus YHR030C, strain SLT2, stronger effect = lower value
[27] = locus YHR079C, strain IRE1, stronger effect = lower value
[28] = locus YHR082C, strain KSP1, stronger effect = lower value
[29] = locus YHR205W, strain SCH9, stronger effect = lower value
[30] = locus YIL147C, strain SLN1, stronger effect = lower value
[31] = locus YJL095W, strain BCK1, stronger effect = lower value
[32] = locus YJL128C, strain PBS2, stronger effect = lower value
[33] = locus YJL157C, strain FAR1, stronger effect = lower value
[34] = locus YJR016C, strain ILV3, stronger effect = lower value
[35] = locus YJR066W, strain TOR1 (second series), stronger effect = lower value
[36] = locus YJR066W, strain TOR1, stronger effect = lower value
[37] = locus YKL048C, strain ELM1, stronger effect = lower value
[38] = locus YKL067W, strain YNK1, stronger effect = lower value
[39] = locus YKL101W, strain HSL1, stronger effect = lower value
[40] = locus YKL193C, strain SDS22, stronger effect = lower value
[41] = locus YKL203C, strain TOR2, stronger effect = lower value
[42] = locus YLR113W, strain HOG1, stronger effect = lower value
[43] = locus YLR133W, strain CKI1, stronger effect = lower value
[44] = locus YLR403W, strain SFP1, stronger effect = lower value
[45] = locus YML070W, strain DAK1, stronger effect = lower value
[46] = locus YMR001C, strain CDC5, stronger effect = lower value
[47] = locus YMR205C, strain PFK2 (second series), stronger effect = lower value
[48] = locus YMR277W, strain FCP1, stronger effect = lower value
[49] = locus YNL006W, strain LST8, stronger effect = lower value
[50] = locus YNL020C, strain ARK1, stronger effect = lower value
[51] = locus YNL161W, strain CBK1, stronger effect = lower value
[52] = locus YNL183C, strain NPR1, stronger effect = lower value
[53] = locus YNL207W, strain RIO2, stronger effect = lower value
[54] = locus YNL222W, strain SSU72, stronger effect = lower value
[55] = locus YNL307C, strain MCK1 (second series), stronger effect = lower value
[56] = locus YOL078W, strain AVO1, stronger effect = lower value
[57] = locus YOL136C, strain PFK27, stronger effect = lower value
[58] = locus YOR061W, strain CKA2, stronger effect = lower value
[59] = locus YOR119C, strain RIO1, stronger effect = lower value
[60] = locus YOR231W, strain MKK1, stronger effect = lower value
[61] = locus YOR329C, strain SCD5, stronger effect = lower value
[62] = locus YPL031C, strain PHO85, stronger effect = lower value
[63] = locus YPL153C, strain RAD53, stronger effect = lower value
[64] = locus YPL204W, strain HRR25, stronger effect = lower value
[65] = locus YPL209C, strain IPL1, stronger effect = lower value
[66] = locus YPL256C, strain CLN2, stronger effect = lower value
[67] = locus YPR025C, strain CCL1, stronger effect = lower value
[68] = locus YPR106W, strain ISR1, stronger effect = lower value
[69] = locus YPR111W, strain DBF20, stronger effect = lower value
[70] = strain NNK1, stronger effect = lower value
[71] = strain TSCII, stronger effect = lower value
[72] = locus YAL013W, strain DEP1, stronger effect = lower value
[73] = locus YMR263W, strain SAP30, stronger effect = lower value
[74] = locus YNL128W, strain TEP1, stronger effect = lower value
[75] = locus YNL153C, strain GIM3, stronger effect = lower value
[76] = locus YNL322C, strain KRE1, stronger effect = lower value
[77] = locus YPL241C, strain CIN2, stronger effect = lower value
[78] = locus YAL040C, strain CLN3, stronger effect = lower value
[79] = locus YCL061C, strain MRC1 (second series), stronger effect = lower value
[80] = locus YDR363W, strain ESC2, stronger effect = lower value
[81] = locus YER002W, strain NOP16, stronger effect = lower value
[82] = locus YGR229C, strain SMI1, stronger effect = lower value
[83] = locus YNL175C, strain NOP13, stronger effect = lower value
[84] = locus YNL197C, strain WHI3, stronger effect = lower value
[85] = locus YNL224C, strain SQS1, stronger effect = lower value
[86] = locus YOR083W, strain WHI5 (second series), stronger effect = lower value

Measured: normalized growth

CSc1n[nH]c(-c2cc(C(F)(F)F)cc(C(F)(F)F)c2)n1
active: [26] 0.671 | [42] 0.615 | [66] 0.709
inactive: [1] 0.939 | [2] 0.952 | [3] 0.946 | [4] 0.948 | [5] 0.939 | [6] 0.955 | [7] 0.939 | [8] 0.973 | [9] 0.918 | [10] 0.955 | [11] 0.892 | [12] 0.977 | [13] 0.938 | [14] 0.942 | [15] 0.895 | [16] 0.892 | [17] 0.935 | [18] 0.92 | [19] 0.918 | [20] 0.953 | [21] 0.979 | [22] 0.936 | [23] 0.893 | [24] 0.92 | [25] 0.894 | [27] 0.82 | [28] 0.914 | [29] 0.785 | [30] 0.941 | [31] 0.791 | [32] 0.859 | [33] 0.938 | [34] 0.947 | [35] 0.939 | [36] 0.859 | [37] 0.904 | [38] 0.887 | [39] 0.853 | [40] 0.939 | [41] 1 | [43] 0.904 | [44] 0.927 | [45] 0.878 | [46] 0.937 | [47] 0.925 | [48] 0.921 | [49] 0.945 | [50] 0.897 | [51] 0.948 | [52] 0.868 | [53] 0.947 | [54] 0.927 | [55] 0.856 | [56] 0.953 | [57] 0.84 | [58] 0.937 | [59] 0.942 | [60] 0.776 | [61] 0.95 | [62] 0.885 | [63] 0.887 | [64] 0.864 | [65] 0.952 | [67] 0.946 | [68] 0.929 | [69] 0.952 | [70] 0.917 | [71] 0.937

Cc1noc(C)c1-c1nc(-c2cc(C(F)(F)F)cc(C(F)(F)F)c2)no1
inactive: [72] 1.02 | locus YBR229C, strain ROT2, stronger effect = lower value 1.01 | locus YCL061C, strain MRC1, stronger effect = lower value 0.992 | [8] 1.02 | locus YDL134C, strain PPH21, stronger effect = lower value 1.01 | locus YDR150W, strain NUM1, stronger effect = lower value 0.983 | locus YEL061C, strain CIN8, stronger effect = lower value 1.01 | locus YGR078C, strain PAC10, stronger effect = lower value 1.01 | [26] 1.03 | locus YHR087W, strain rtc3, stronger effect = lower value 1 | locus YJL187C, strain SWE1, stronger effect = lower value 1 | locus YJR043C, strain POL32, stronger effect = lower value 1 | locus YJR075W, strain HOC1, stronger effect = lower value 0.999 | locus YLR039C, strain RIC1, stronger effect = lower value 1.06 | locus YLR058C, strain SHM2 (second series), stronger effect = lower value 0.993 | locus YLR085C, strain ARP6, stronger effect = lower value 1.03 | locus YLR262C, strain YPT6, stronger effect = lower value 1.03 | locus YML094W, strain GIM5, stronger effect = lower value 1.07 | locus YMR219W, strain ESC1, stronger effect = lower value 0.998 | [73] 0.981 | locus YMR307W, strain GAS1, stronger effect = lower value 0.99 | [74] 1.02 | [75] 1 | locus YNL298W, strain CLA4 (second series), stronger effect = lower value 1 | [76] 1.01 | locus YNR030W, strain Alg12, stronger effect = lower value 1.03 | locus YPL055C, strain LGE1, stronger effect = lower value 1.05 | [77] 1.01 | locus YPR135W, strain CTF4, stronger effect = lower value 1.07

Fc1cccc(Cl)c1CSc1n[nH]c(-c2cc(C(F)(F)F)cc(C(F)(F)F)c2)n1
inactive: [1] 0.973 | [2] 0.981 | [3] 0.981 | [4] 0.982 | [5] 0.977 | [6] 0.987 | [7] 0.961 | [8] 0.986 | [9] 0.97 | [10] 0.975 | [11] 0.916 | [12] 0.994 | [13] 0.973 | [14] 0.971 | [15] 0.891 | [16] 0.918 | [17] 0.939 | [18] 0.961 | [19] 0.973 | [20] 0.977 | [21] 0.913 | [22] 0.973 | [23] 0.898 | [24] 0.925 | [25] 0.914 | [27] 0.836 | [28] 0.871 | [29] 0.821 | [30] 0.98 | [31] 0.79 | [32] 0.957 | [33] 0.926 | [34] 0.981 | [35] 0.918 | [36] 0.873 | [37] 0.974 | [38] 0.916 | [39] 0.889 | [40] 0.975 | [41] 1.01 | [43] 0.902 | [44] 0.926 | [45] 0.907 | [46] 0.97 | [47] 0.937 | [48] 0.959 | [49] 0.983 | [50] 0.905 | [51] 0.976 | [52] 0.933 | [53] 0.978 | [54] 0.965 | [55] 0.744 | [56] 0.976 | [57] 0.878 | [58] 0.911 | [59] 0.943 | [60] 0.846 | [61] 0.983 | [62] 0.896 | [63] 0.894 | [64] 0.868 | [65] 0.979 | [67] 0.981 | [68] 0.97 | [69] 0.945 | [70] 0.96 | [71] 0.972
active: [26] 0.372 | [42] 0.773 | [66] 0.811

Clc1cc(Cl)cc(-c2nc(SCc3ccc(Cl)cc3Cl)n[nH]2)c1
active: [26] 0.356 | [42] 0.772 | [66] 0.835
inactive: [1] 0.991 | [2] 0.99 | [3] 0.982 | [4] 0.998 | [5] 0.991 | [6] 0.987 | [7] 0.995 | [8] 1 | [9] 0.986 | [10] 0.981 | [11] 0.913 | [12] 0.998 | [13] 0.984 | [14] 0.992 | [15] 0.938 | [16] 0.908 | [17] 0.968 | [18] 0.981 | [19] 0.995 | [20] 0.995 | [21] 0.901 | [22] 1 | [23] 0.964 | [24] 0.937 | [25] 0.839 | [27] 0.845 | [28] 0.911 | [29] 0.829 | [30] 0.992 | [31] 0.81 | [32] 0.964 | [33] 0.942 | [34] 0.987 | [35] 0.98 | [36] 0.893 | [37] 0.964 | [38] 0.882 | [39] 0.891 | [40] 0.985 | [41] 1.05 | [43] 0.924 | [44] 0.963 | [45] 0.92 | [46] 0.988 | [47] 0.927 | [48] 0.983 | [49] 0.965 | [50] 0.914 | [51] 0.991 | [52] 0.916 | [53] 0.983 | [54] 0.987 | [55] 0.864 | [56] 0.985 | [57] 0.893 | [58] 0.756 | [59] 0.956 | [60] 0.873 | [61] 0.986 | [62] 0.927 | [63] 0.889 | [64] 0.915 | [65] 0.985 | [67] 0.98 | [68] 0.981 | [69] 0.948 | [70] 0.981 | [71] 0.993

NN=C(N)N
inactive: [72] 1.03 and 1.01 | [78] 0.987 and 0.992 | [79] 1 | [80] 1.03 | [81] 1.03 and 0.995 | [82] 1.03 | [73] 1.01 | [75] 1.01 | [83] 1.02 and 1.01 | [84] 1.01 | [85] 0.993 and 1.03 | [86] 1.02 and 1.01 | [77] 1.01

CCN(CC)c1ncnc2c1ncn2[C@@H]1O[C@H](COP(=O)(O)OP(=O)(O)C(Br)(Br)P(=O)(O)O)[C@@H](O)[C@H]1O
inactive: [78] 1.05 | [79] 1 | [80] 0.937 | [81] 1 | [82] 0.992 | [73] 0.991 | [74] 1 | [83] 0.992 | [84] 0.977 | [85] 0.971 | [76] 0.995 | [86] 0.979 | [77] 1.01
